The record followed here is PubChem BioAssay AID588795 (National Center for Advancing Translational Sciences (NCATS), 2011).

SMILES strings stand for the structures. Screen size: about 390,000 compounds; about 1,400 (0.36%) were called active. Not shown: some 2% with an inconclusive outcome. Calls follow the shape of the dose curve; as a rule, active = well fitted inhibition curve with a large enough effect; inconclusive = small, poorly fitted or top-dose-only effect; inactive = no such curve, though single readings can be large or run the other way. This excerpt belongs to a sample that is enriched for actives.
% is scaled to controls: 0 for no effect and ±100 for the full control effect; potency is read from the fitted curve at half-maximal effect.

Sequence of Flap endonuclease 1 (Homo sapiens) (P39748 whole entry, looked up, the tested form may be a part): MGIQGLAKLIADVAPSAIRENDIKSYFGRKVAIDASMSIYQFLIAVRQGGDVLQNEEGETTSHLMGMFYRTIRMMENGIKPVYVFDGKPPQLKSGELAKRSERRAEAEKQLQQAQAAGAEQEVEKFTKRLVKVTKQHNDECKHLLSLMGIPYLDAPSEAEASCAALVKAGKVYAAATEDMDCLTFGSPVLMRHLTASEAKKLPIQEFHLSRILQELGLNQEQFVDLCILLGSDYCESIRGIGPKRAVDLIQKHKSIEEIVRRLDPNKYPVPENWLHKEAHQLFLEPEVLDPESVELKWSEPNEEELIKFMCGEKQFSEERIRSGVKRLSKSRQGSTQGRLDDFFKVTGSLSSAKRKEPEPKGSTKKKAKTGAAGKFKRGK

The test has as its target Flap endonuclease 1 (Homo sapiens) (UniProt P39748). As to the kind of experiment: qHTS Assay for the Inhibitors of Human Flap endonuclease 1 (FEN1). Also: nearly all actives have a fitted effect of over 65% in size. The note with it: Recombinant FEN1 flap cleavage, fluorescence, 15 min; series mostly up to 114 µM; activity change, negative = inhibition: at the top concentration. The text has this: The major human flap endonuclease FEN1 is an efficient structure-specific enzyme that recognizes and cleaves a 5'-unannealed DNA flap. It belongs to the RAD2 family nucleases, which are involved in DNA metabolism and are highly conserved in prokaryotes and eukaryotes. FEN1 is a key enzyme in DNA replication, repair and maintenance of genomic stability. 5'-flap removal by FEN1 is critical for Okazaki fragment processing during lagging strand DNA synthesis, long-patch base excision repair (LP BER), and regulating or facilitating recombination events. […] Deletion of the yeast FEN1 gene, i.e. rad27, results in an increased frequency of short DNA (3-32 bp) repeats, micro- and mini-satellite formation, trinucleotide repeat expansion, spontaneous recombination events, and a severe growth defect in association with cell cycle arrest in late S/G2 phase. […] Cells from fen1-/- blastocysts show increased apoptotic cell death after ionizing radiation treatment, and chicken cells lacking the fen1 gene are hypersensitive to DNA alkylating agents, e.g. methylmethane sulfonate (MMS) and N-methyl-N'-nitro-N-nitrosoguanidine (MNNG), as well as hydrogen peroxide.
NIH Chemical Genomics Center [NCGC]
NIH Molecular Libraries Probe Centers Network [MLPCN]
Assay Submitter (PI): David Wilson, National Institute of Aging
Three uL of reagents (buffer in column 3 and 4 as negative control and 10 nM FEN1 in columns 1, 2, and 5-48) were dispensed into 1,536-well black solid-bottomed plate. Compounds (23 nL) were transferred via Kalypsys pin tool equipped with 1536-pin array (10 nL slotted pins, V&P Scientific, San Diego, CA). The plates were then incubated for 15 min at room temperature, and 1 uL substrate (50 nM final concentration) were added to start the reaction read twice at 0 min read and 15 min on ViewLux reader. Throughout the screen, reagent bottle and all liquid lines were chilled and made light-tight to minimize reagent degradation. All screening operations were performed on a fully integrated robotic system (Kalypsys, San Diego, CA) containing one RX-130 and two RX-90 anthropomorphic robotic arms (Staubli, Duncan, SC). Library plates were screened starting from the lowest and proceeding to the highest concentration, and a "double-dipping" step of the highest concentration was required to access higher concentrations of compounds. Vehicle-only plates, with DMSO being pin-transferred to the entire column 5-48 compound area, were inserted uniformly at the beginning and the end of each library in order to monitor for and record any shifts in the background, which can be affected by reagent dispensers or loss in enzyme activity overtime. Screening data was corrected, normalized, and concentration-effect relationships were derived by using publicly-available curve fitting algorithms developed in-house (http://ncgc.nih.gov/pub/openhts). A four parameter Hill equation was fitted to the concentration-response data by minimizing the residual error between the modeled and observed responses.
On to `O=P1(Oc2ccccc2)CC(O)C(O)C(COCc2ccccc2)O1` (stereo not given), for which the “activity change, negative = inhibition” value was -2.48% (inactive).

With `COc1cc([C@@H]2c3cc4c(cc3[C@H](OC(C)=O)[C@H]3COC(=O)[C@H]23)OCO4)cc(OC)c1OC`, the “activity change, negative = inhibition” value is 0.697% (inactive).

For `CCC(C)(O)C(=O)OC1C(=O)OC2CC3C(C)=CC(=O)C(O)C3(C)C3C4(O)OCC23C1C(C)C4O` (stereo not given), the “activity change, negative = inhibition” value is 2.84% (inactive).

`O=C(O)/C=C/c1ccc2c(c1)OCO2`: the “activity change, negative = inhibition” value was 39.2% (inactive).

On to `N#Cc1c(Cl)c(Cl)c(Cl)c(C#N)c1Cl`, for which the “activity change, negative = inhibition” value is -1.6% (inactive).

With `COc1cccc(N2C(=O)NC(=O)/C(=C\c3ccc([N+](=O)[O-])s3)C2=O)c1`, the Potency was 39.8 µM (active).

Turning to `CO[C@H]1[C@@H](O)[C@@H](C)O[C@H](O[C@H]2[C@H](Oc3cccc4c(O)c5c(=O)oc6ccc(C)c7c(=O)oc(c34)c5c67)O[C@H](C)[C@H](O)[C@@H]2O)[C@@H]1O`, the Potency is 10 µM (active).

Regarding `Cc1cc(C)c2c(c1)NP(=S)(c1ccccc1)N2` (stereo not given), the “activity change, negative = inhibition” value was 4.1% (inactive).

For `CCC(=O)OC(Cc1ccccc1)(c1ccccc1)C(C)CN(C)C` (stereo not given), the “activity change, negative = inhibition” value was -8.26% (inactive).

Consider `O=C(O)c1cc[c]([Sb](=[O])([OH])[OH])cc1[N+](=O)[O-]`, for which the Potency was 1.41 µM (active).

For the compound `c1ccc2c(c1)[I+]c1ccccc1-2`, the Potency was 50.1 µM (active).

With `CCOC(=O)CC(SP1(=S)OCC2(CCCCO2)C(C2CCCCO2)O1)C(=O)OCC` (stereo not given), the “activity change, negative = inhibition” value was -27.9% (inactive).

On to `COc1ccc2c(c1)NP(=S)(c1ccccc1)N2` (stereo not given), for which the “activity change, negative = inhibition” value was -3.42% (inactive).

`CC(=O)OC1C2(CC3N4C(=O)C5(CO)SSC4(CC31O)C(=O)N5C)OC(C)C(C)(C)C2=O` (stereo not given): the “activity change, negative = inhibition” value was 0.834% (inactive).

Turning to `CC12CCC(O)CC1CCC1C2CCC2(C)C(C(=O)CC(O)C(F)(F)F)CCC12` (stereo not given), the “activity change, negative = inhibition” value is -6.23% (inactive).

As to `CC1C(=O)OC2CCN3CC=C(COC(=O)C(C)(O)C1(C)O)C23` (stereo not given), the “activity change, negative = inhibition” value was 18.1% (inactive).

In the case of `C[C@]12CCC3C(CC[C@H]4[C@H](O)[C@H](O)CC[C@]34C)C1CCC2=O` (stereo not given in full), the “activity change, negative = inhibition” value is -5.27% (inactive).

On to `COC1C(O)C(C)OC(OC2CCC3(C=O)C(CCC4C3CCC3(C)C(C5=CC(=O)OC5)CCC43O)C2)C1O` (stereo not given), for which the “activity change, negative = inhibition” value was 0.394% (inactive).

In the case of `COc1ccc(CN2C(=O)NC(=O)/C(=C\c3ccc(OC)c(OC)c3OC)C2=O)cc1`, the “activity change, negative = inhibition” value was -6.59% (inactive).

`O=C(c1ccccc1[N+](=O)[O-])N1CCC2(CC1)OCCO2`: the “activity change, negative = inhibition” value was -1.26% (inactive).
